From PubChem BioAssay
GRIN3A LBD mod: binders of NR3A ligand-binding domain, primary screen, biophysical, differential scanning fluorimetry, uHTS | Glutamate receptor ionotropic, NMDA 3A (GRIN3A) ligand-binding domain | NR3A LBD differential scanning fluorimetry, Tm shift; 0% = protein alone, 100% = glycine-bound protein | Tm shift relative to glycine control, % at 25 µM | 340,000 compounds, 2.5% hits;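 active means melting temperature shift of at least 10% of the positive control shift, at one fixed dose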
NadD inh: inhibitors of S. aureus NadD, primary screen, biochemical, colorimetric, uHTS; purified NadD enzyme, colorimetric absorbance read-out; inhibition, % at 20 µM; 360,000 compounds, 0.78% hits; AID 602399, 2012; in the data active means inhibition above about 26%
rCAG RNA binder: binders of r(CAG) RNA repeats, primary screen, biochemical, fluorescence | r(CAG) RNA repeat, TO-PRO-1 dye displacement fluorescence | inhibition, % at 3 µM | 370,000 compounds, 1.3% hits | AID 651821, 2012;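 active means inhibition above the plate cutoff, the mean of all test compounds on that plate plus 3 SD, cut at about 35% in these data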;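 further: 0% = DMSO alone and 100% = 100 µM mitoxantrone as full dye displacement; higher means more dye released from RNA so lower well fluorescence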
FAS TE block: FAS thioesterase domain inhibitors, primary screen, biochemical, fluorescence intensity, uHTS; AID 602261, 2012; 360,000 compounds, 0.67% hits; recombinant FAS-TE, OMFH fluorogenic substrate, fluorescence endpoint; Fatty acid synthase (Homo sapiens), P49327; inhibition, % at 15 µM;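 active means compounds whose normalised, plate-corrected inhibition of enzyme fluorescence in the single-dose primary screen is 50% or more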;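 further: 0% = DMSO with enzyme and 100% = substrate without enzyme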
FAS-TE conf: FAS thioesterase domain inhibitors, confirmation, biochemical, fluorescence intensity, single concentration | shares compounds with FAS TE block | recombinant FAS-TE, OMFH fluorogenic substrate | inhibition, % at 15 µM | 2,300 compounds, 45% hits | AID 624325, 2012;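 active means compounds inhibiting the enzyme by at least 50% at 15 µM in any one of the replicates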;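 further: 0% = enzyme with DMSO only and 100% = wells lacking enzyme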
The depositor's hits bear a star; . = no result shown. In the library only some 4.3% were active in any assay of this set; here they are far more common.

SMILES	GRIN3A LBD mod	NadD inh	rCAG RNA binder	FAS TE block	FAS-TE conf
CCN1CCN(S(=O)(=O)c2ccc(Cl)c(C(=O)N(C)Cc3ccc(C(C)(C)C)cc3)c2)CC1	0	-12	0	59*	45*
N#Cc1ccc(-c2cccnc2)nc1SCc1ccc(Cl)cc1Cl	-1	2	0	55*	16
Cc1ccc(S(=O)(=O)N2CCC(C(=O)NCc3cccs3)CC2)cc1	.	.	4	.	.
CCN(CC)c1c2c(nc3ncnn13)CCCC2	.	.	-1	.	.
COc1ccc(S(=O)(=O)NCC(c2ccco2)N2CCc3ccccc32)cc1 (stereo unspecified)	-9	0	5	19	.
CCCCOCCCNC(=O)C[C@H]1C[C@@]2(C(=O)OC)C(=C[C@H](COCc3ccccc3)O[C@@H]2C)N(CCc2ccc(OC)c(OC)c2)C1=O	.	.	0	.	.
Cc1cc(-c2nnc(CSc3nnc(NC(=O)c4ccc(C(C)(C)C)cc4)s3)o2)ccc1[N+](=O)[O-]	2	5	2	75*	10
CSc1nc(/C=C2\C=Nc3ccccc32)c(O)n1C	0	-2	1	-10	.
CCOc1cc(C(=O)Nc2ccc(S(=O)(=O)NC3=NCCCCC3)cc2)cc(OCC)c1OCC	-2	-8	-9	-2	.
COC(=O)c1cccc(Cn2ccc3ccc(-c4ccc5ccn(C(=O)c6ccccc6)c5c4)cc32)c1	.	.	12	.	.
NS(=O)(=O)c1ccc(NC(=O)Nc2ccc(S(N)(=O)=O)cc2)cc1	1	-6	-1	-3	.
COc1cc(/C=N/Nc2nc(Nc3ccccc3)nc(N3CCOCC3)n2)ccc1OC(=O)c1ccco1	2	13	6	67*	24
NC(N)=NCCCC(NC(=O)c1ccccc1)C(=O)Nc1ccc2ccccc2c1 (stereo unspecified)	5	-3	22	6	.
Oc1ccc(/C=N/Nc2cc(N3CCCC3)nc(N3CCCC3)n2)cc1	4	14	4	-2	.
CC(C)Oc1ccc(S(=O)(=O)N2CCOCC2)cc1NC(=O)c1nn(C)c(=O)c2ccccc12	-2	-11	0	67*	26
Cc1cccn2c(=O)c(/C=C(\C#N)C(N)=O)c(N3CCN(Cc4ccc5c(c4)OCO5)CC3)nc12	4	4	0	56*	69*
O=C(Oc1ccccc1C(=O)Nc1ccccc1)c1ccc(Br)c([N+](=O)[O-])c1	2	7	1	78*	76*
COc1ccc(C(=O)CN(CCC(=O)O)S(=O)(=O)c2ccc([N+](=O)[O-])cc2)cc1	3	-4	10	71*	80*
COc1ccc(C(=O)C(C)N(C(=O)c2ccc(Cl)cc2Cl)N2C(=O)C3C4C=CC(C4)C3C2=O)cc1 (stereo unspecified)	-1	-7	1	60*	9
Cc1cccc([C@@H]2[C@@H]3C(=O)N(Cc4ccccc4)C(=O)[C@@H]3[C@]3(Cc4ccccc4)C(=O)N(c4cccc(F)c4)C(=O)N23)c1	-4	9	13	92*	17
COc1ccc(NC(=S)N2CCN(c3ccc4c(c3)C3CCN(C(=O)OCc5ccccc5)C4C3)CC2)c(OC)c1 (stereo unspecified)	.	19	6	57*	11
O=C(Cc1ccccc1)N[C@@H]1c2ccccc2CC[C@@H]1OCc1ccccc1	0	1	2	-1	.
O=C(/C=C/c1ccc([N+](=O)[O-])cc1)NCCc1ccc(F)cc1	-1	-3	1	23	.
Cc1cc(C(=O)NC(C)CCc2ccccc2)ccc1[N+](=O)[O-] (stereo unspecified)	2	-8	-3	52*	23
O=C(COc1ncnc2ccccc12)Nc1cc([N+](=O)[O-])ccc1Cl	2	-6	0	51*	3
SMILES	GRIN3A LBD mod	NadD inh	rCAG RNA binder	FAS TE block	FAS-TE conf
CC(C)(C)OC(=O)NCCCC[C@H](NC(=O)c1nc[nH]c1C(=O)NC1CCN(C(=O)OC(C)(C)C)CC1)C(=O)OC(C)(C)C	-10	11	-1	84*	59*
C[C@@H]1CN(c2ccc(N3CCNC[C@H]3C)cc2C#N)CCN1Cc1ccccc1	.	.	5	.	.
CCCCOCC1CN(CCCC)S(=O)(=O)c2c(cccc2N2CCCC2)O1 (stereo unspecified)	.	.	0	.	.
N#Cc1c(-c2ccccc2)c(-c2ccccc2)nn(CC(=O)NNC(=O)Nc2ccc(Cl)cc2)c1=O	15*	20	21	76*	78*
O=C1[C@H]2[C@@H](c3ccc(F)cc3)N3C(=O)N(c4cccc(Br)c4)C(=O)[C@@]3(Cc3ccccc3)[C@H]2C(=O)N1C1CCCCC1	-6	19	8	80*	35
CS(=O)(=O)c1ccc(-c2csc(-c3cccnc3)n2)cc1	0	-2	-1	58*	50*
COC(=O)c1cc(C(=O)OCC(=O)c2ccc3c(c2)NC(=O)CO3)cc([N+](=O)[O-])c1	-7	6	5	57*	53*
Cc1cc(C)c(C#N)c(N2CCN(CCOc3ccc(Cl)cc3)CC2)n1	-4	-9	-8	50*	33
COc1ccc(-c2cnnn2-c2ccc(NC(=O)c3ccc(S(=O)(=O)N4CCCCC4)cc3)cc2)cc1OC	1	19	11	88*	6
C=CCN1C(=O)[C@H](CC(=O)NCc2cccc3ccccc23)[C@@]2(C(=O)OCC)CCCC=C12	.	.	4	.	.
COC(=O)[C@H](CC(C)C)N(CCc1cn(Cc2ccc(C)cc2)nn1)S(=O)(=O)c1ccccc1Br	.	.	8	.	.
Cc1ccc(C(=O)CN(CCCC(N)=O)S(=O)(=O)c2ccc([N+](=O)[O-])cc2)cc1	1	-2	-2	68*	52*
COc1ccc(/C=N/Nc2nonc2N)cc1OC	-8	-9	3	-9	.
COC(=O)[C@@H](N[C@H](/C=C/c1ccccc1)[C@@H](O)Cc1ccccc1)C(C)C	.	.	2	.	.
COC(=O)c1ccccc1C(=O)c1cccc2ccccc12	-2	-3	-3	26	.
O=C(NNS(=O)(=O)c1ccc([N+](=O)[O-])cc1)c1ccc2ccccc2c1O	5	5	30	63*	77*
